Data on twelve compounds can be found in PubChem BioAssay (NCATS).

Each structure is given as a SMILES string. “And” between values parts separate entries of the source, which are not always exact repeats. Equal entries are not always repeated. Unmarked numbers belong to inactive results. Results filed as inconclusive are left out. The source made the active and inactive calls. Unless noted, the call rests on the fitted dose curve; in most records, active means well fitted curve in the direction sought with a large enough effect; inconclusive means small, poorly fitted or top-dose-only effect, or another doubt; inactive means no such curve, though single readings can be large; an effect the other way counts as inactive or inconclusive.

Test [1] in a line: Cell Viability - Mesenchymal (AID 546).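 Further: cells exposed to compound for 40 hours before reading.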 Further: potency means the concentration at half of the fitted maximal effect. The method, boiled down: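 Human kidney mesenchymal cells from normal renal glomeruli, 1000 cells/well, rested 5 hr at 37 °C, then treated 40 hr at 37 °C in complete medium. Cellular ATP read by CellTiter-Glo luminescence; AC50 from Hill-equation fits.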
The nature of test [2]: Cellular Toxicity (caspase-3) HepG2 (AID 654).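 Further: cells exposed to compound for 16 hours before reading; 0% = DMSO alone and 100% = caspase signal from 100 µM tamoxifen.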 Put shortly:
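qHTS, HepG2, 1500 cells/well, complete medium; cpd 16 h 37 °C; Caspase-Glo 3/7, 20 min RT; lum. Norm: DMSO vs 100 uM tamoxifen; AC50 Hill fit.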

The nature of test [3]: Cellular Toxicity (caspase-3) Jurkat (AID 655).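 Further: cells exposed to compound for 16 h at 37 °C before reading.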 Further: potency means the concentration at half of the fitted maximal effect. Put shortly:
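Jurkat cells (5000/well) in complete medium were treated with compounds for 16 hr at 37 °C, then Caspase-Glo 3/7 luminescence was read after 20 min at room temperature. Data normalized to DMSO (basal) and 100 uM tamoxifen (100%); AC50 from Hill fit.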

The nature of test [4]: Cellular Toxicity (caspase-3) HUV-EC-C (AID 656).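 Further: 0% = DMSO basal and 100% = 100 µM tamoxifen.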 Put shortly: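 HUV-EC-C endothelial cells, 1000/well, were pre-incubated 5 hr at 37°C, then exposed to compounds for 16 hr at 37°C. Caspase-Glo 3/7 luminescence was read after 20 min at room temperature. AC50 came from Hill fits, normalized to DMSO and 100 uM tamoxifen.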
The nature of test [5]: Cellular Toxicity (caspase-3) SHSY5Y (AID 657). Put shortly:
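SH-SY5Y human neuroblastoma cells (1500/well) were treated with compounds for 16 h at 37 °C, then Caspase-Glo 3/7 luminescence was read after 1 h at room temperature. Data normalized to DMSO and 10 uM staurosporine; AC50 from Hill fits.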

The nature of test [6]: Cellular Toxicity (caspase-3) BJ (AID 658).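 Further: 0% = DMSO basal and 100% = 10 µM staurosporine.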 The conditions noted are these: Potency: caspase-3 activation. Put shortly: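 BJ human foreskin fibroblasts, 1000 cells/well, treated 16 hours at 37 °C in complete medium; caspase 3/7 activity by Caspase-Glo luminescence after 1 hr at room temperature. Normalized to DMSO and 10 uM staurosporine; AC50 from Hill fits.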
A short description of test [7]: Cellular Toxicity (caspase-3) MRC-5 (AID 659).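 Further: 0% = DMSO basal and 100% = 10 µM staurosporine.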 The conditions noted are these: Potency: caspase-3 activation. The method, boiled down:
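MRC-5 human normal lung fibroblasts, 1500 cells/well, treated 16 h at 37 °C in complete medium. Caspase 3/7 measured by Caspase-Glo luminescence after 1 h at room temperature. Normalized to DMSO and 10 uM staurosporine; AC50 from Hill fit.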

Test [8] can be described thus: Cellular Toxicity (caspase-3) Mesangial (AID 660).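 Further: combined caspase 3 and 7 activity read by Caspase-Glo luminescence.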 Put shortly: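 Concentration-response qHTS: compound-induced rise in caspase 3/7 luminescence in human mesangial cells after 16 h, normalized to DMSO and 100 uM tamoxifen controls.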
The nature of test [9]: Cellular Toxicity (caspase-3) SK-N-SH (AID 661).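 Further: 0% = DMSO basal and 100% = 10 µM staurosporine.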 The conditions noted are these: SK-N-SH caspase-3 activation, qHTS; caspase-3 activation: at 91.7 µM (top of the series), DMSO as zero, staurosporine as full. Put shortly: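 Caspase 3/7 activation is measured as a luminescence increase from aminoluciferin released by substrate cleavage in SK-N-SH cells after 16 hr compound treatment; values are AC50 from concentration-response curves.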

The nature of test [10]: Cellular Toxicity (caspase-3) H-4-II-E (AID 663).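 Further: cells exposed to compound for 16 hr before readout; 0% = DMSO basal and 100% = 100 µM tamoxifen.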 Put shortly: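 Rat hepatoma H-4-II-E cells (1500/well) plated 5 hr, then exposed to compound titrations for 16 hr at 37 °C. Caspase-Glo 3/7 luminescence read after 20 min at RT; data normalized to DMSO and 100 uM tamoxifen, AC50 from Hill fits.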
A short description of test [11]: Cellular Toxicity (caspase-3) Hek293 (AID 664).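 Further: cells exposed to compound for 16 h at 37 °C before readout.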 Put shortly:
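Activation of caspase-3/7 is measured as increased luminescence from cleaved peptide-aminoluciferin substrate in HEK293 cells treated 16 hours at 37 °C. AC50 values come from Hill-equation fits of concentration-response data.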

Test [12] in a line: Cellular Toxicity (caspase-3) N2a (AID 665).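 Further: compound exposure lasted 16 h at 37 °C before readout.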 The method, boiled down:
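Plated mouse neuroblastoma N2a cells received titrated compounds for 16 h in complete medium. Caspase activity was then detected with a peptide-aminoluciferin luminescent reagent.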

Test [13] can be described thus: Cellular Toxicity (caspase-3) NIH 3T3 (AID 666).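 Further: caspase signal read after 16 h compound exposure; 0% = DMSO basal and 100% = 100 µM tamoxifen stimulation.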 The method, boiled down:
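Concentration-response qHTS in NIH 3T3 mouse fibroblasts scores caspase-3/7 activation as rising luminescence after 16 hr compound exposure. Signals are scaled between DMSO-only and 100 uM tamoxifen.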

Test [14] is described as follows: Cellular Toxicity (caspase-3) Renal Proximal Tubule (AID 667).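 Further: cells exposed to compound for 16 hours at 37 °C before detection; 0% = DMSO basal and 100% = 10 µM staurosporine.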 The conditions noted are these: renal proximal tubule cells; at 91.7 µM (top of the series) unless noted. Put shortly:
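Primary rat proximal tubule cells, 1000/well, 5 h plating at 37 °C, then compound 16 h at 37 °C. Caspase-Glo 3/7 reagent, 1 h RT, luminescence. Normalized to DMSO (basal) and 10 uM staurosporine (100%); Hill-fit AC50.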

Test [15] has as its target Cytochrome P450 3A4 (Homo sapiens) (UniProt P08684). Nature of the test: qHTS Assay for Activators of Cytochrome P450 3A4 (AID 885). Further: nearly all actives have a fitted effect of over 65% in size. The method, boiled down: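 Signal was normalized against complete inhibition by 57 uM ketoconazole. The reaction used 20nM CYP3A4 with 25uM Luciferin-PPXE, 10-min compound preincubation and a 60-min NADPH-supported step at RT.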
The target in test [16] is 3',5'-cyclic-AMP phosphodiesterase 4B (Homo sapiens) (UniProt Q07343). Nature of the test: qHTS Assay for Inhibitors of PDE-IV (AID 607; active means well fitted activation curve with a large enough effect in the main read-out, with a control signal flat, not every such curve was filed as active; further: % of control where 0% means no effect). Put shortly:
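Cell-based read-out of cAMP via a modified cyclic nucleotide-gated channel and membrane potential dye (535/590 nm) in HEK293 cells expressing PDE4 endogenously. Compounds tested up to 22.9 uM final; 100 uM RO 20-1724 reference.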

The target of test [17] is Cytochrome P450 3A4 (Homo sapiens) (UniProt P08684). Nature of the test: qHTS Assay for Inhibitors and Substrates of Cytochrome P450 3A4 (AID 884). Further: nearly all actives have a fitted effect of over 50% in size. Further: potency means the concentration at half of the fitted maximal effect. Put shortly: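 20 nM human CYP3A4 with 25 uM Luciferin-PPXE (at KM) in 200 mM KPO4, preincubated 10 min with compound; NADPH regeneration started a 60 min RT reaction. Luciferin detected by luminescence, normalized to 57 uM ketoconazole as full inhibition.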
Chain of Cytochrome P450 3A4 (Homo sapiens) (P08684 whole entry, looked up): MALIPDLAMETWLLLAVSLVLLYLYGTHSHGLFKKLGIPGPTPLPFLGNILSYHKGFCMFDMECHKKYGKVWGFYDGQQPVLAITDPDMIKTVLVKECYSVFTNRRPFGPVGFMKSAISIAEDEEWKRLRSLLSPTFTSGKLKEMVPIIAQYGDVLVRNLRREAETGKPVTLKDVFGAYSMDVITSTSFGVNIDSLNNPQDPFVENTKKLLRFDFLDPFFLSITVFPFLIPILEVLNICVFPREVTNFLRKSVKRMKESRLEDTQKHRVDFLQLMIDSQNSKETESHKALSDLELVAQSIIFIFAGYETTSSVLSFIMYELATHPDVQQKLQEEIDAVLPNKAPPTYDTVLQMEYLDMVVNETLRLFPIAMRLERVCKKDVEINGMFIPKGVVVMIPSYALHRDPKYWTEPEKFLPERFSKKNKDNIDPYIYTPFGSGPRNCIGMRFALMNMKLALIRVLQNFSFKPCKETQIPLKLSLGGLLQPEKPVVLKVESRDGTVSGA
(In qHTS, concentration-response curves come from the screen itself.)

The target in test [18] is Guanine nucleotide-binding protein G(i) subunit alpha-1 (Homo sapiens) (UniProt P63096). Nature of the test: qHTS Assay for Inhibitors of RGS12 GoLoco Motif Activity (Green Fluorophore) (AID 879).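 Further: 0% = labeled peptide with Gαi1 and full inhibition = labeled peptide alone without protein; negative values mean loss of peptide binding seen as reduced polarization.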 Put shortly:
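Fluorescence polarization assay: 50 nM Gαi1 with 10 nM FITC-labeled RGS12 GoLoco peptide in 10 mM Tris pH 7.5, 150 mM NaCl, 0.1 mM GDP, 0.05% NP40, 10 min at room temperature with compound.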

For test [19], the target named is Cytochrome P450 2C9 (Homo sapiens) (UniProt P11712). Put plainly: qHTS Assay for Inhibitors and Substrates of Cytochrome P450 2C9 (AID 883). Further: on the % scale 0 is the no-effect control and ±100 the full control effect; nearly all actives have a fitted effect of over 60% in size. Put shortly:
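Human CYP2C9 (10nM) with Luciferin-H at 100uM (its KM) in 25mM KPO4; compound preincubated 10 min at 37C, then NADPH regeneration for 60 min at 37C. Luciferin read by luminescence after detection reagent; normalized to 57uM sulphaphenazole as full inhibition.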

The target in test [20] is Cytochrome P450 2D6 (Homo sapiens) (UniProt P10635). Nature of the test: qHTS Assay for Inhibitors and Substrates of Cytochrome P450 2D6 (AID 891).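 Further: luciferin methyl ether substrate demethylated by CYP2D6 with NADPH regeneration; on the % scale 0 is the no-effect control and ±100 the full control effect; nearly all actives have a fitted effect of over 60% in size.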 Put shortly: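 Human CYP2D6 (5 nM) with 30 uM Luciferin-ME EGE (at Km) in 100 mM KPO4, compound preincubated 10 min, then NADPH regeneration system for 60 min at room temperature. Luciferin read by luminescence; normalized to 1.43 uM quinidine.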
Chain of Cytochrome P450 2D6 (Homo sapiens) (P10635 whole entry, looked up): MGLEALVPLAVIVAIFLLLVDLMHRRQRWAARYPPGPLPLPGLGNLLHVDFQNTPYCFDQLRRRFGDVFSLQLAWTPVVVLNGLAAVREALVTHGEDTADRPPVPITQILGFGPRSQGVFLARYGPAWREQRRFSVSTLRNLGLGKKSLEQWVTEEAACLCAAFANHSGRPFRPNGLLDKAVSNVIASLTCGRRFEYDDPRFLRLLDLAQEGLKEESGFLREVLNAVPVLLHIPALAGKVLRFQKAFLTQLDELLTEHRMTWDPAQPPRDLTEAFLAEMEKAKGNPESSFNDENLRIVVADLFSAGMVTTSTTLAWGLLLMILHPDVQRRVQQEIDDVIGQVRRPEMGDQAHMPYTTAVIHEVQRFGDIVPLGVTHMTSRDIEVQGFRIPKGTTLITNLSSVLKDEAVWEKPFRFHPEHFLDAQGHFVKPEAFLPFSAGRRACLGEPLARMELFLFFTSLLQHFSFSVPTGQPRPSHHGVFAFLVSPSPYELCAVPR

Chain of 3',5'-cyclic-AMP phosphodiesterase 4B (Homo sapiens) (Q07343 whole entry, looked up): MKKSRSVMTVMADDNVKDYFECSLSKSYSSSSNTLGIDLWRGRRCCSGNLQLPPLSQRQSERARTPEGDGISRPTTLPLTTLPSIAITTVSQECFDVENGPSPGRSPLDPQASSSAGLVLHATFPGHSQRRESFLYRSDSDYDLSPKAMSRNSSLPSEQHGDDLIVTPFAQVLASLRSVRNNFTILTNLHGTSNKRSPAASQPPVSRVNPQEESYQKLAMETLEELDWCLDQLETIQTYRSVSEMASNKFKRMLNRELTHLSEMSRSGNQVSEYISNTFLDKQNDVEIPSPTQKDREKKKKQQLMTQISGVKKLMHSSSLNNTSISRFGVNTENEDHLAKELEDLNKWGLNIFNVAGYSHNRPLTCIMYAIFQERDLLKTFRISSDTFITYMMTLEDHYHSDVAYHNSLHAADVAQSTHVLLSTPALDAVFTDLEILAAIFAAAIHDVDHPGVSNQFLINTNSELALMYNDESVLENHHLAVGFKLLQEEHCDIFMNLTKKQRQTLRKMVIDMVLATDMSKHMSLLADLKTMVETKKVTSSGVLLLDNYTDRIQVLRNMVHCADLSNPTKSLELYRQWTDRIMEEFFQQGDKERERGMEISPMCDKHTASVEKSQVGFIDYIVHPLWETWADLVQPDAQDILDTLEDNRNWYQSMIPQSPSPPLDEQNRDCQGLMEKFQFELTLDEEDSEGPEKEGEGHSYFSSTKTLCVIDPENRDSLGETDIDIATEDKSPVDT
Chain of Guanine nucleotide-binding protein G(i) subunit alpha-1 (Homo sapiens) (P63096 whole entry, looked up): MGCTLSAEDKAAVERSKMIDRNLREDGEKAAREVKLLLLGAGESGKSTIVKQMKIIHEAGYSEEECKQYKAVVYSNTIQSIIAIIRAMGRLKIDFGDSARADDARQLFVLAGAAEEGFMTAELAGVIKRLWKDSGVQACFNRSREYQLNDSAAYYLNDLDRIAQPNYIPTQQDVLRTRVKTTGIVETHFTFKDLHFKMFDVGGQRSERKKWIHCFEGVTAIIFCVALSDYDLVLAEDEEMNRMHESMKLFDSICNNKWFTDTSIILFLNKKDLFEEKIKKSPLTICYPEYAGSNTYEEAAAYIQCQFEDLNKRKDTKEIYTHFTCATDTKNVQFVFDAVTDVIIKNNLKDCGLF
Chain of Cytochrome P450 2C9 (Homo sapiens) (P11712 whole entry, looked up): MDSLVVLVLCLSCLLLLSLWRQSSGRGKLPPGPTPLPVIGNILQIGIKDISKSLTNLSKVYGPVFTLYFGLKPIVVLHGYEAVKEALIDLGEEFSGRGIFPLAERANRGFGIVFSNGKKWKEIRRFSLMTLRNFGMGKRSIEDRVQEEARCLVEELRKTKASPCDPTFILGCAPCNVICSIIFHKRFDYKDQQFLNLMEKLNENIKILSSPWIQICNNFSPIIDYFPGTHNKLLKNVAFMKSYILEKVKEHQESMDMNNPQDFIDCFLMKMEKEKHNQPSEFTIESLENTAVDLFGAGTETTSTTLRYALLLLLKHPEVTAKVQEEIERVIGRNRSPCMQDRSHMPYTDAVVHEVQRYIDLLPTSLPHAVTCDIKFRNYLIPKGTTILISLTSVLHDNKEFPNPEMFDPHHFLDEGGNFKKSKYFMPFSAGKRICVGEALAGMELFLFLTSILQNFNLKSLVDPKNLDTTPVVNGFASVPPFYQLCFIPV

Turning to `C[C@]12CCC(=O)C[C@@H]1CC[C@@H]1[C@@H]2CC[C@]2(C)[C@@H](O)CC[C@@H]12`, the Potency entry in [1], in test [3], in test [6], in [7], in test [9] and in test [13] was “inactive” each time. Also, the compound was called inactive in test [2], in test [4], in test [5], in test [8], in [10] and in test [11]. Also, the call in test [12] and in [15] was inactive. Also, the caspase-3 activation in test [14] is 0.8%.
Turning to `CN(N=O)c1cc(O)ccc1O`, in test [16], the Potency result is “inactive”.
`O=C/C=C/c1ccccc1`: the Potency entry in test [1], in test [3], in test [6], in test [7], in [9] and in test [13] was “inactive” in each case. Moreover, the Potency entry in [17] is “inactive”. For the same compound, the outcome in test [2], in test [4], in [5], in test [8], in test [10] and in test [11] was inactive. The compound was called inactive in [12]. For the same compound, the caspase-3 activation in test [14] was 0.729% and 4.55%.
Take `Oc1cc(Cl)c(Cl)cc1Cl`: the Potency result in [1], in test [3], in test [6], in test [7], in test [9] and in [13] was “inactive” each time. Also, the Potency entry in test [17] was “inactive”. The outcome in test [2], in test [4], in test [5], in test [8], in test [10] and in test [11] was inactive. Besides, the compound was called inactive in [12]. Also, in test [14], the caspase-3 activation was 4.35%.
`[Cl-].[Cl-].[Hg+2]`: the Potency in test [1] is 12.6 µM (active). Also, the outcome in [2], in [4], in test [5], in [8], in test [10] and in [11] was inactive. Further, the call in test [12] was inactive. In addition, the Potency result in test [3], in test [6], in test [7], in test [9] and in [13] was “inactive” throughout. Also, the caspase-3 activation in [14] was -16%.
`C[C@H]1CC[C@@H]2[C@@H](C)[C@H]3[C@H](C[C@H]4[C@@H]5CC=C6CC(O[C@@H]7O[C@H](CO)[C@H](O)[C@H](O[C@@H]8O[C@H](CO)[C@@H](O)[C@H](O)[C@H]8O)[C@H]7O[C@H]7O[C@@H](C)[C@H](O)[C@@H](O)[C@H]7O)CC[C@]6(C)[C@H]5CC[C@]34C)N2C1` (stereo not given in full): in test [1], the Potency is 31.6 µM (active). In addition, the call in test [2], in test [4], in [5], in test [8], in [10] and in [11] was inactive. The outcome in test [12] was inactive. Further, the Potency entry in test [3], in test [6], in test [7], in test [9], in test [13] and in test [17] was “inactive” in each case. Besides, the caspase-3 activation in [14] is 5.75%.
For `O=[N+]([O-])c1ccc(F)c([N+](=O)[O-])c1`, the Potency result in test [1], in [3], in test [6], in [7], in test [9] and in [13] was “inactive” throughout. In addition, the Potency entry in [17] is “inactive”. The result in [2], in test [4], in test [5], in [8], in [10] and in [11] was inactive. In [12], the compound was called inactive. For the same compound, in test [14], the caspase-3 activation was -20.3%.
As to `C[C@H]1CCC[C@H](O)CCCCCc2cc(O)cc(O)c2C(=O)O1`, the Potency entry in test [1], in test [3], in test [6], in test [7], in test [9] and in test [13] was “inactive” throughout. Moreover, the compound was classed as inactive in test [2], in test [4], in test [5], in test [8], in [10] and in test [11]. Further, the outcome in test [12] and in [15] was inactive. In test [14], the caspase-3 activation was -5.62%. The Potency in [17] was 3.98 µM (active).
As for `O=C1C=CC(=O)C=C1`, the Potency result in [1], in test [3], in test [6], in test [7], in [9] and in [13] was “inactive” in each case. Besides, the Potency entry in test [18], in test [19], in test [17] and in test [20] was “inactive” each time. For the same compound, the call in test [2], in test [4], in test [5], in [8], in test [10] and in test [11] was inactive. In addition, the call in test [12] was inactive. Also, the caspase-3 activation in [14] was 4.64%.
With `Clc1ccc(N2C[C@H]3CC[C@@H](C2)N3)nn1`, the Potency entry in [16] and in test [18] was “inactive” in each case.
For the compound `O=C1C2CC=CCC2C(=O)N1SC(Cl)(Cl)Cl` (stereo not given), the Potency was 25.1 µM (active) and 20 µM (active) in test [1]; 1.58 µM (active) in [3]. Besides, the result in test [2], in test [4], in test [5], in test [8], in [10] and in test [11] was inactive. Further, the outcome in test [12] and in [15] was inactive. The Potency entry in test [6], in test [7] and in test [13] was “inactive” each time. Further, the caspase-3 activation in test [14] was -14.4% and -19.5%.
For `CCCCCl`, the Potency entry in test [1], in [3], in test [6], in [7], in [9] and in [13] was “inactive” each time. In addition, the Potency entry in [17] is “inactive”. Moreover, the compound was classed as inactive in test [2], in test [4], in test [5], in [8], in [10] and in [11]. Further, the call in test [12] was inactive. Further, the caspase-3 activation in [14] is 1.64% [at 91.7 µM, primary cells freshly taken from rat, solvent-only wells 0%, staurosporine 100%].
